SIRT5 block: sirtuin-5 (human) deacylase inhibition; AID 652115; 330,000 compounds, 1.1% hits; Q9NXA8; inhibition, % at 15 µM; Purified SirT5, succinyl-peptide AMC, trypsin-coupled fluorescence; in the data active = inhibition above about 15%
ERAP1 HTS inh: inhibitors of human ERAP1 aminopeptidase | recombinant ERAP1, Leu-AMC fluorescence, 60 min | inhibition, % at 10.7 µM | 340,000 compounds, 0.15% hits | AID 652197;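 active = mean replicate inhibition of at least 30%, or all replicates individually reaching that 30% level; inactive = mean below 30% and not every replicate reaching it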
CASP6 VEID inh: caspase-6 (human) enzyme inhibition; P55212; purified caspase-6, Z-VEID-R110 cleavage fluorescence; inhibition, % at 12.5 µM; 350,000 compounds, 0.53% hits; AID 686996;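 active = mean inhibition across replicates at least about 35%, with every replicate also reaching that limit, limit read from the data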
Target sequence (P55212 24-179 limits assumed): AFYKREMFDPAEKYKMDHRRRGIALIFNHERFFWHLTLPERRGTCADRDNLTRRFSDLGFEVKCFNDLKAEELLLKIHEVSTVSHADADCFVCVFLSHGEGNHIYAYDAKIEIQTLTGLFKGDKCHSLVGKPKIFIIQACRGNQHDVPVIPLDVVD
Target sequence (P55212 194-293 limits assumed): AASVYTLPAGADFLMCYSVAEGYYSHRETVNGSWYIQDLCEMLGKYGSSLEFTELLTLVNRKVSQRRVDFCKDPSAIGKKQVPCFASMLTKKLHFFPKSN
FGF22 binding-1: FGF22 (human) thermal shift binding; Q9HCT0; recombinant FGF22 thermal shift, SYPRO orange fluorescence; percent of sucrose octasulfate shift, DMSO zero; activity (Tm shift, normalised), % at 9.99 µM; 340,000 compounds, 1.5% hits; AID 651658;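 active = mean Tm shift, scaled 0 neutral to 100 positive control, at about 1.3% or above, every replicate too, limit read from the data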
Target sequence (Q9HCT0 whole entry, looked up): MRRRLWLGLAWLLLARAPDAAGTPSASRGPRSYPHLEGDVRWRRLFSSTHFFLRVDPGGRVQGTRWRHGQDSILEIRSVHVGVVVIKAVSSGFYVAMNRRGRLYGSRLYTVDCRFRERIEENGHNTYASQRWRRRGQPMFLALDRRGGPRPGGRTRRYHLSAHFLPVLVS
FGF22 binding-2: binds human FGF22 shifting its melting temperature | AID 720646 | 1,000 compounds, 2% hits | recombinant FGF22 thermal shift, SYPRO orange fluorescence | shares compounds with FGF22 binding-1 | thermal shift activity, °C (ΔTm) at 38 µM;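 active = fitted rise in melting shift crosses a set limit at or below the top valid dose tested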
FGF22 TSA: binds human FGF22 shifting its melting temperature; shares compounds with FGF22 binding-1; Thermal shift assay, SYPRO orange, melting temperature shift; Tm shift (activity), % at 38 µM; 50 tested, under 10 active;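 active = compounds whose fitted dose curve of melting temperature shift rises past a set threshold within the tested doses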
SYPRO no-protein: shows thermal shift signal without protein, FGF22 counter-screen. shares compounds with FGF22 binding-1. AID 743019. compound-only SYPRO orange thermal shift counter-screen, no protein. AC50, µM (doses to about 38 µM). 1,000 compounds, 2% hits;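 active = rising signal whose fitted curve reaches the 0.54 level within the top valid dose, showing a melting point, actives reach about 13 µM in these data; inactive = the rest, including activity in the opposite direction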; note: value is where the raw curve crosses a fixed level and not half-maximal
A number is an active result; n = inactive; x = no result shown. Compounds with a hit are over-represented: about 3.1% of the library has one in this group of screens.

SMILES	SIRT5 block	ERAP1 HTS inh	CASP6 VEID inh	FGF22 binding-1	FGF22 binding-2	SYPRO no-protein	others
CN(C)C(=O)C[C@H]1CC[C@@H]2[C@@H](COc3ccc(NC(=O)C4CCCCC4)cc3C(=O)N2C)O1	n	n	n	n	x	x
Cc1ccc(S(=O)(=O)N(C)/N=C/c2ccc(N(C)C)cc2)cc1	n	n	n	20.4	n	n
C[C@@H]1CN([C@@H](C)CO)S(=O)(=O)c2ccc(-c3cccc(C#N)c3)cc2O[C@@H]1CN(C)C(=O)Nc1cc(F)ccc1F	n	n	n	1.3	x	n
COc1ccc(-n2c(C)c(C(C)=O)c3cc(OC(C)=O)ccc32)cc1	n	n	n	x	x	x
CC#CCN1C=C(C(=O)OCC)C(C)N(Cc2ccc(Br)cc2)S1(=O)=O (stereo not given)	n	n	n	n	x	x
CN1[C@@H]2Cn3c(ccc(-c4ccc(F)cc4)c3=O)[C@H]1[C@@H](C(=O)N1CCCCC1)[C@@H]2CO	n	n	n	n	x	x
O=C(c1ccncc1)N1CCCCN2[C@H](CO)[C@@H](c3ccc(C#Cc4ccccn4)cc3)[C@@H]2C1	n	n	n	n	x	x
C[C@@H]1CN([C@H](C)CO)C(=O)c2cc(/C=C/c3ccccc3)cnc2O[C@H]1CN(C)C(=O)CN1CCOCC1	n	n	n	n	x	x
O=C(Nc1ccc(F)cc1)N[C@@H]1CC[C@H](CCn2cc(-c3ccc(F)cc3)nn2)O[C@H]1CO	n	n	n	2.4	n	n
CC(C)(C)OC(=O)N(CCc1ccccc1)Cc1ccccc1OCc1cccc(NC(=O)C2CC2)c1	n	n	n	n	x	x
CCOC(=O)c1sc(NC(=O)Nc2ccccc2)cc1C	n	n	n	2.1	n	n
O=C(C1CCCC1)N1CC2(C1)[C@H](c1ccccc1)[C@@H](CO)N2CC1CC1	n	n	n	1.6	n	n
C[C@@H]1CN([C@H](C)CO)C(=O)c2cc(NC(=O)c3ccncc3)ccc2O[C@@H]1CN(C)Cc1ccccc1	n	n	n	n	x	x
O=c1cc[nH]c2ccc(Cl)cc12	x	n	n	72	n	n
O=C(c1cccc(F)c1)N1C[C@H]2[C@@H](c3ccccc31)[C@@H](CO)N2C(=O)c1ccccn1	n	n	n	3.3	n	n
CN(C)/C=N/c1nc2nccc(-c3ccc(Cl)cc3)n2n1	n	n	n	n	x	x
CCOC(=O)c1nnn(CC(=O)NC(=O)Nc2ccccc2)c1C(=O)OCC	n	x	n	n	x	x
O=C1Nc2ccc3sc4ccccc4c3c2C1=O	n	n	n	n	x	x
OC[C@@H]1[C@H](c2ccc(-c3cccnc3)cc2)[C@@H]2CN(CC3CCOCC3)CCCCN12	n	n	n	n	x	x
O=C(C[C@H]1C=C[C@@H](NC(=O)C2CC2)[C@@H](CO)O1)NCC1CC1	n	n	n	n	x	x
C[C@@H]1CN([C@H](C)CO)C(=O)c2cc(-c3ccc(F)cc3)cnc2O[C@@H]1CN(C)C(=O)c1ccc(F)cc1	n	n	n	n	x	x
Cc1ccccc1-c1ccc([C@H]2[C@@H](CO)N3CCCCN(Cc4cccnc4)C[C@H]23)cc1	n	n	n	1.3	n	n
Cc1ccccc1-n1ncc2c1CC(C)(C)CC2NC(=O)C1CCC1 (stereo not given)	n	n	n	1.4	n	n
C[C@H](CO)N1C[C@H](C)[C@@H](CN(C)Cc2ccc(C(=O)O)cc2)Oc2ccc(NC(=O)c3ccncc3)cc2C1=O	n	n	n	n	x	x
COc1ccc(-c2cn(CC[C@@H]3CC[C@@H](NC(=O)Nc4ccc(F)cc4)[C@H](CO)O3)nn2)cc1	x	x	x	x	n	n
SMILES	SIRT5 block	ERAP1 HTS inh	CASP6 VEID inh	FGF22 binding-1	FGF22 binding-2	SYPRO no-protein	others
CCN(C(=O)CSc1nc2ccc([N+](=O)[O-])cc2s1)c1c(N)n(Cc2ccccc2)c(=O)[nH]c1=O	n	n	n	n	x	x
CCOc1ccccc1C=C1SC(=S)N(CC)C1=O	x	n	n	n	x	x
COc1ccc(S(=O)(=O)N(C(C)=O)c2ccc(OC(C)=O)c3ccccc23)cc1[N+](=O)[O-]	n	n	n	1.5	n	n
Nc1ccc(C(=O)N/N=C/c2c[nH]c3ccccc23)cc1	n	n	n	2.7	n	n	FGF22 TSA=n
C[C@@H]1CN([C@H](C)CO)C(=O)c2cc(Br)cnc2O[C@H]1CN(C)C(=O)Nc1ccc(F)cc1	n	n	n	n	x	x
CCC(=O)Nc1ccc2c(c1)C(=O)N(C)C[C@@H](OC)[C@@H](C)CN(CC1CCCCC1)[C@H](C)CO2	n	n	x	n	x	x
COc1ccc(NC(=O)Nc2ccc3c(c2)[C@H]2C[C@H](CC(=O)N(C)C)O[C@H](CO)[C@H]2O3)cc1	n	n	n	n	x	x
Oc1ccc(C=NNC(=S)Nc2ccccc2)nc1	n	n	n	1.5	n	n
C[C@@H]1CCCCO[C@H](CN(C)CC2CC2)[C@H](C)CN([C@H](C)CO)C(=O)c2cc(N(C)C)ccc2O1	n	n	n	n	x	x
Cc1ccccc1-c1ccc2c(c1)O[C@H](CN(C)CC1CC1)[C@H](C)CN([C@H](C)CO)S2(=O)=O	n	n	n	1.5	n	n
CC(C)(C)[S@@](=O)N1Cc2cc(C(=O)NCc3ccccc3F)nc(-c3cccc(-c4ccncc4)c3)c2[C@H]1CCO	n	n	n	1.9	n	n
OC[C@@H]1[C@H](c2ccc(-c3cccnc3)cc2)[C@@H]2CN(Cc3ccccn3)CCCCN12	n	n	n	1.4	n	n
C[C@H]1CN([C@@H](C)CO)S(=O)(=O)c2ccc(-c3cccc(F)c3)cc2O[C@H]1CN(C)C(=O)Nc1cc(F)ccc1F	x	n	n	1.4	n	n
CNC[C@H]1Oc2ccc(N)cc2C(=O)N([C@H](C)CO)C[C@@H]1C	n	n	n	n	x	x
CCS(=O)(=O)N1CCC2(CC1)CN(S(=O)(=O)c1cccc(OC)c1)[C@@H](CO)c1[nH]c3cc(OC)ccc3c12	x	n	x	n	x	x
CCC(=O)N1CC2(C1)[C@H](c1ccccc1)[C@H](CO)N2S(=O)(=O)Cc1ccccc1	n	n	n	16	n	n
CCN(CC)S(=O)(=O)c1ccc(N/N=C(\C)c2ccc(OC)cc2O)nc1	n	n	n	1.4	n	n
CC1(C)CCC(=O)N2CC[C@H]3C[C@H](OC(=O)Nc4ccccc4)C[C@@H]1[C@H]32	x	n	n	2.1	n	n
O=C(N/N=C\c1c[nH]c2ccccc12)c1ccc(O)cc1	n	n	n	6.7	x	n
CCCC(=O)Nc1ccccc1-c1nnc(SCC)[nH]c1=O	n	x	n	n	x	x
OC[C@@H]1[C@H](c2ccc(-c3cccnc3)cc2)[C@H]2CN(Cc3ccccn3)CCCCN12	n	n	n	1.5	n	n
Nc1c(N(CCO)C(=O)COc2ccc(Cl)cc2)c(=O)[nH]c(=O)n1Cc1ccccc1	n	n	n	1.8	n	n

Bioassay records as filed in PubChem.
